Screens as filed in PubChem BioAssay.
Hits are enriched below; roughly 2.4% of the tested compounds scored in any of these assays.
Cruzain noTriton: inhibitors of Trypanosoma cruzi cruzain without detergent | purified cruzain, Z-FR-AMC fluorescence, no detergent | Potency, µM, inactives show max response, negative = inhibition, usual class: inhibitors | 200,000 compounds, 2.3% hits;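 note: plate controls were enzyme without inhibitor for no effect and buffer without enzyme for full effect; nearly all actives have a fitted effect of over 40% in size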
Target sequence (P25779 123-467 limits assumed): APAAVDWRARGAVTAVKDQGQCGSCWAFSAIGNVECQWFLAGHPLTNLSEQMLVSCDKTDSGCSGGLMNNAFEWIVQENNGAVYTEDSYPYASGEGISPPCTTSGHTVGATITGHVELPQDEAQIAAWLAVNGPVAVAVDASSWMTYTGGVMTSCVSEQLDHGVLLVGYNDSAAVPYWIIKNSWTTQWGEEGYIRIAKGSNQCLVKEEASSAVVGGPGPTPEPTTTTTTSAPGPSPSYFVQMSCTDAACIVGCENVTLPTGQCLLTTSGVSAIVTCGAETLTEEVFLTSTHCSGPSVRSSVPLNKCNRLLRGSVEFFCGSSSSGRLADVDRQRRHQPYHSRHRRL
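Purified cruzain at 1.5 nM, pre-incubated 15 min with compound at room temperature in 100 mM sodium acetate pH 5.5, 5 mM DTT, 0.00005% Triton X-100. Reaction started with 2 uM Z-FR-AMC; AMC fluorescence increase over 60 s gives rate.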
Cruzain inh Det: inhibitors of Trypanosoma cruzi cruzain with detergent | purified cruzain, Z-FR-AMC fluorescence, 0.01% Triton | Potency, µM, inactives show max response, negative = inhibition, actives largely listed as inhibitors | P25779 | AID 1478 | 200,000 compounds, 0.43% hits;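 note: plate controls were neutral wells for no effect and buffer without enzyme for full effect; nearly all actives have a fitted effect of over 40% in size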
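Cysteine protease activity tested under reducing, mildly acidic conditions (100 mM sodium acetate pH 5.5, 5 mM DTT) plus 0.01% Triton X-100. Cruzain 1.5 nM; substrate Z-FR-AMC 2 uM; 15 min compound preincubation at room temperature.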
Starred values were filed as active, the others as inactive; ? = inconclusive. Calls come from the whole dose curve; as a rule, active = well fitted curve in the direction sought with a large enough effect; inconclusive = small, poorly fitted or top-dose-only effect, or another doubt; inactive = no such curve, though single readings can be large; an effect the other way counts as inactive or inconclusive. Potency is the fitted concentration of half-maximal effect.

SMILES	Cruzain noTriton	Cruzain inh Det
O=C(CSc1ncnc2c1oc1ccccc12)Nc1cccc(Cl)c1	-11%	-3%
Cc1ccc(S(=O)(=O)Oc2ccccc2/C=N/NC(N)=S)cc1	?	7.1µM*
Cn1cc(C2=C(c3ccc(Cl)cc3Cl)C(=O)NC2=O)c2ccccc21	13%	-7%
CCOC(=O)C(C)Sc1nc(-c2ccccc2)ccc1C#N (configuration not stated)	-7%	-9%
COc1ccccc1C(=O)NCCc1nc2ccccc2n1C	10µM*	?
Cc1ccc2c(c1)N(C(=O)NCc1ccccc1)CCO2	0%	-2%
CCc1ccccc1NC(=O)CCC(=O)OCC(=O)c1ccc(-c2ccccc2)cc1	16µM*	-2%
COc1cccc(-c2cn3c(n2)sc2cc(C(=O)NC4CCCCCC4)ccc23)c1	4%	-2%
Cc1ccc(S(=O)(=O)c2nc(-c3ccc(F)cc3)oc2SCC(=O)c2ccccc2)cc1	?	-1%
CCOc1ccccc1NC(=O)C(=O)Nc1ccc2nc3n(c(=O)c2c1)CCCCC3	-2%	-1%
Cc1ccc(NC(=S)NC(NC(=O)c2ccccc2)C(Cl)(Cl)Cl)c(C)c1 (configuration not stated)	6%	-9%
C[C@@H](SCc1ccccc1)C(=O)O	6%	1%
O=C(NCc1ccccn1)c1ccc([N+](=O)[O-])cc1	-9%	-2%
O=C1CSC(c2nn(-c3ccccc3)cc2-c2cc3ccccc3oc2=O)N1Cc1ccco1 (configuration not stated)	?	25µM*
CCCS(=O)(=O)c1nc(S(=O)(=O)c2ccc(C)cc2)c(NCc2ccco2)s1	0%	-4%
Cc1ccc(NC(=O)COC(=O)c2csc3c2CCC(C)C3)cc1S(=O)(=O)N1CCCCC1 (configuration not stated)	25µM*	-4%
CC1=CC(C)(C)Nc2ccc(OC(=O)CN3C(=O)c4cccc5cccc(c45)C3=O)cc21	25µM*	-8%
CCOCCCNC(=S)NCCNc1nc2ccc(C)cc2cc1C#N	4%	-3%
Cc1c(C2=CCN(S(=O)(=O)c3ccc(Br)cc3)CC2)c2ccccc2n1C	10µM*	-2%
O=C(NCCc1nc2ccccc2n1Cc1ccc(Cl)cc1)c1ccccc1	17%	6.3µM*
Cn1nccc1C(=O)OCC(=O)Nc1nc(-c2ccccc2)cs1	-6%	-8%
COc1cccc(CNC(=O)CCS(=O)(=O)c2cc3c4c(c2)CCN4C(=O)CC3)c1	-2%	-1%
O=C1c2ccccc2C(=O)C12OC(c1ccccc1)C1(C(=O)c3ccccc3C1=O)C2c1cccc([N+](=O)[O-])c1 (configuration not stated)	7.9µM*	0%
COc1cc(-c2cc(OC)c3c(C)oc(C)c3c(=O)c2)ccc1OC(=O)c1ccccc1Cl	26%	-21%
O=C(NCCc1ccccc1)c1cc(-c2ccc(Cl)c(Cl)c2)on1	0%	-2%
SMILES	Cruzain noTriton	Cruzain inh Det
Nc1ccc(-c2nc3ccc(N)cc3o2)cc1	16µM*	20µM*
COc1cc(NC(=O)c2cccs2)c(C(=O)OCC(=O)c2cc(C)n(-c3ccc(F)cc3)c2C)cc1OC	4µM*	-2%
COc1ccc(Nc2ccc3cc(S(=O)(=O)N4CCCC4)ccc3n2)cc1OC	-13%	-7%
CCOC(=O)c1c(C)oc2c(Cl)cc(NS(=O)(=O)c3ccc(Cl)c(C)c3)cc12	30%	0%
CCOC(=O)c1ncc2[nH]c3cccc(OC(C)C)c3c2c1C	?	0%
CCn1c(=O)c2sccc2n2c(CCC(=O)Nc3ccc(OC)cc3OC)nnc12	3%	-2%
O=C(NC(NC(=S)Nc1ccccc1)C(Cl)(Cl)Cl)c1cccc(Cl)c1 (configuration not stated)	-9%	?
Cc1cc(/C=N\NC(=O)CC(=O)NC2CCCCC2)c(C)n1-c1ccc(Cl)c(Cl)c1	-2%	-6%
COc1cc2c(cc1NC(=O)c1ccncc1)oc1ccccc12	?	-9%
CCOc1ccc(C2C(C#N)=C(N)N3C(=C2C#N)Sc2ccccc23)cc1 (configuration not stated)	?	-10%
O=C(Nc1ccc(Cl)c(C(F)(F)F)c1)C(Cc1ccccc1)NS(=O)(=O)c1ccc(Br)s1 (configuration not stated)	4µM*	0%
COc1cc(Cl)c(C)cc1NC(=O)CN1c2ccccc2S(=O)(=O)c2ccccc21	25µM*	-6%
Cc1nc2nc(NC(=O)C(C)(C)C)[nH]n2c(=O)c1Cc1ccccc1	5%	-1%
C/C(=N\NC(=O)C(=O)Nc1cccc(Cl)c1)c1ccncc1	1%	1%
CC(C)NC(=O)C1CCN(C(=O)N2CCOc3ccc(Cl)cc32)CC1	-3%	-4%
O=C(NCC(c1cccnc1)N1CCN(c2ccccc2F)CC1)C(=O)Nc1ccc(F)cc1F (configuration not stated)	5%	-4%
Cc1ccc(N2C(=O)C3C(C(=O)c4ccccc4)=NN(c4ccccc4)C3C2=O)cc1 (configuration not stated)	16µM*	-7%
Cc1ccc(C(=O)c2cnc3cc4c(cc3c2S(=O)(=O)c2ccccc2)OCCO4)cc1	?	-7%
COc1ccc(/C=C/C(=O)NC(=S)NNC(=O)Cc2cccs2)cc1	13µM*	0%
COC(=O)Cc1c(C)c2ccc(O)c(CN3CCCC(C)C3)c2oc1=O (configuration not stated)	?	25µM*
CCc1ccccc1S(=O)(=O)Cc1ccc(C(=O)NCCc2ccc(Cl)cc2)o1	4%	-5%
COC(=O)CCCCCN1C(=O)NC(CC2CC2)C(C(=O)OCc2ccccc2)=C1C (configuration not stated)	1%	-8%
Oc1c(C(c2ccc(Cl)cc2)N2CCCC2)sc2nc(-c3ccco3)nn12 (configuration not stated)	14%	-8%
O=C(COC(=O)CNS(=O)(=O)/C=C/c1ccccc1)NC1CCS(=O)(=O)C1 (configuration not stated)	-22%	-27%
COc1ccc(C2CC(c3ccccc3)=NN2C(=O)COC(=O)c2cccnc2)cc1 (configuration not stated)	16µM*	-8%
SMILES	Cruzain noTriton	Cruzain inh Det
CSc1ccc(/C=C(/NC(=O)c2ccc(C)cc2)C(=O)Nc2cccc(F)c2)cc1	20µM*	-1%
O=C(N/N=C\c1ccc(OC(=O)c2cccs2)cc1)c1ccc(Cl)cc1	10µM*	-21%
CCc1ccccc1NC(=O)COc1ccc2c(=O)c(Oc3cc(C)ccc3C)coc2c1	?	-5%
CN(C)c1ccc(C(CNS(=O)(=O)c2ccc(Br)cc2)N2CCCC2)cc1 (configuration not stated)	9%	0%
CNC(=O)c1c(N)sc2c1CCCCC2	-15%	-16%
Cc1cccc(OCCOc2ccc(/C=N/NC(=O)Cc3nnc(N)s3)cc2)c1	5µM*	3%
Cc1n[nH]c(=S)n1/N=C/c1ccc(-c2ccccc2[N+](=O)[O-])o1	-7%	-2%
COc1ccc(/C=N/NC(=O)CSCc2ccc([N+](=O)[O-])cc2)cc1OC	-7%	-3%
O=C1CCSC2(C(=O)N(Cc3ccc(F)cc3)c3ccccc32)N1c1cccc(F)c1 (configuration not stated)	-7%	-6%
CSc1ncc(Cl)c(C(=O)N(Cc2ccc(N(C)C)cc2)Cc2ccco2)n1	-9%	-8%
CSc1ccc(/C=C(\NC(=O)c2ccc(C)cc2)C(=O)Nc2cccc(C)c2)cc1	7.9µM*	0%
CCCc1nc(C(C)(C)O)c(C(=O)OCc2oc(=O)oc2C)n1Cc1ccc(-c2ccccc2-c2nn[nH]n2)cc1	?	-1%
